# A selection: hits, their analogues and other compounds. The true share with any hit is near 2.2%.
# FUS yeast rescue – qHTS for Suppressors of FUS Proteinopathy: Primary screen using FUS-linked yeast assay; Potency, µM (highest dose often 76.6 µM), hits mostly activators; actives 0.24% (n = 390,000); S. cerevisiae FUS-expressing, growth rescue, OD600, 24 h; AID 1347120, 2019; further: nearly all actives have a fitted effect of over 55% in size
#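 Steps: raffinose overnight preculture; dilution to OD 0.005 in 2% galactose minimal medium; compound addition (concentration series); 24hr at 30C, 99% humidity; absorbance read at 600 nm.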
# Abeta rescue – qHTS for compounds that reverse cellular toxicity of Amyloid beta (A-beta) peptide in yeast: Primary Screen. yeast expressing A-beta42, growth rescue, OD600, 48 h; response scale: 0% DMSO, 100% iron-clioquinol control. Potency, µM (titrated, usually from 46.1 µM), most hits filed as activators. actives 0.063% (n = 410,000). AID 1347071, 2019; further: nearly all actives have a fitted effect of over 55% in size
#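 Growth rescue measured by 600 nm absorbance after 48 h yeast culture at 30 C with compound. Values normalized between DMSO and an equimolar ferric chloride plus clioquinol control.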
# TDP43 rescue – qHTS of TDP-43 Inhibitors | TDP-43 expressing yeast growth rescue, BacTiter-Glo, 24 h | Potency, µM (top dose mostly 46.1 µM), actives largely listed as activators | actives 1.8% (n = 410,000) | AID 652104, 2013; further: nearly all actives have a fitted effect of over 50% in size
#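 Growth rescue of TDP-43-toxic yeast measured as ATP luminescence (BacTiter-Glo). Cells grown to mid-log in raffinose, induced in galactose at OD600=0.02, exposed to compound 24 hr at 30 deg C.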
# aSyn rescue – qHTS of alpha-syn Inhibitors. Yeast expressing alpha-synuclein, growth rescue, BacTiter-Glo, 24 h. AID 652106, 2013. Potency, µM (titrated, usually from 46.1 µM), most hits filed as activators. actives 0.14% (n = 370,000); further: nearly all actives have a fitted effect of over 65% in size
#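 Screening used galactose-induced yeast with toxic alpha-synuclein levels, exposed to compound for 24 hr at 30 deg C. Cell growth, read with BacTiter-Glo luminescence, gave the measured signal.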
# Mito fusion yeast – qHTS Assay for Small Molecule Inhibitors of Mitochondrial Division or Activators of Mitochondrial Fusion; S. cerevisiae fusion-defective mutant growth rescue, CellTiterGlo 48 h; Potency, µM (highest dose often 46.1 µM), hits mostly activators; actives 0.23% (n = 320,000); further: nearly all actives have a fitted effect of over 45% in size
#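 Temperature-sensitive fusion-defective S. cerevisiae (e.g. fzo1-1, mgm1-5) were grown with compound in YPEG medium (3% ethanol, 3% glycerol) for 48 hours at 37C. Growth rescue was measured as viability by CellTiterGlo luminescence after 10 minutes at ambient.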
# A number is an active result; - = inactive; ? = inconclusive; . = no result given; ! = a repeat was not active; [ ] = dose if it differs, or a comment. The call rests on the fitted dose curve; in most records, active means well fitted curve in the direction sought with a large enough effect; inconclusive means small, poorly fitted or top-dose-only effect, or another doubt; inactive means no such curve, though single readings can be large; an effect the other way counts as inactive or inconclusive.
SMILES,FUS yeast rescue,Abeta rescue,TDP43 rescue,aSyn rescue,Mito fusion yeast
CCN(CC)C(=O)c1ccc2c(c1)N(Cc1c(F)cccc1Cl)C(=O)c1ccccc1S2,?,-,22µM,.,.
Cn1c(SC/C=C/c2ccccc2)nnc1-c1cccs1,-,-,17.8µM,-,-
COc1ccc(-n2cc(C(=O)NCCc3ccc(C)cc3)c3ccccc3c2=O)cc1,-,-,18µM,.,.
CCn1c(=O)cc(OCC(=O)N2CCN(c3ccc(C)cc3)C(C)C2)c2ccccc21 (stereo unspecified),-,-,?,.,.
O=C(NC(=S)Nc1ccc(Br)cc1)C1CCC1,-,5.6µM,?,-,-
CCCN(CCC)C(=O)c1ccc2c(c1)OCO2,-,-,-,-,-
COc1cc2nc(N3CCCN(C)CC3)nc(NC3CCOCC3)c2cc1OC,.,.,.,-,.
Clc1ccc(Cl)c2sc(N3CCCC3)nc12,-,-,7.1µM,-,-
O=C(N/N=C/C=C/c1ccco1)c1ccccc1Cl,39.8µM,-,-[1.82 µM],-,-
Cc1nc2c(OCc3ccc(F)cc3)cccn2c1N(C)C(=O)CCC1CCCC1,-,-,-,-,.
CC1(OC(=O)c2cccs2)C(=O)C=C2C=C(C3CC3)OC=C2C1=O (stereo unspecified),-,-,20µM,-,.
CCOC(=O)c1cc(C)n(Cc2cccc(OC)c2OC)c1C,-,-,20µM,-,-
O=[N+]([O-])c1ccc(/C=N/NC(=S)Nc2ccccc2F)o1,-,-,12.6µM,-,-
CC[C@@H](C)C(NC(=O)OC(C)(C)C)c1cn([C@@H](CCCCNC(=O)OC(C)(C)C)C(=O)N2CCN(C(=O)OC(C)(C)C)CC2)nn1 (stereo partly specified),-,-,-,-,-
COc1ccc(OC)c(Nc2nc(-c3cccs3)cs2)c1,-,-,15.8µM,-,-
C[C@H]1[C@H](NC(=O)c2ccc(C(F)(F)F)cc2)CC[C@@]23CCCN2C(=O)CCC[C@@H]13,-,.,.,.,.
COc1ccc(N2CCN(C(=O)c3cn(C4CCCC4)c(=O)c4c3c3ccccc3n4C)CC2)cc1,?,-,20µM,-,-
CCOc1ccccc1NC(=O)c1sc2nc(C)nc(N3CCOCC3)c2c1C,-,-,7.94µM,-,-
CCCCCOc1ccc(C(=O)N(Cc2ccccc2)C2CCS(=O)(=O)C2)cc1 (stereo unspecified),?,-,20µM,.,-
CCN1C(=O)[C@@H]2[C@@H](c3ccc(SC4CCCCC4)c(OC)c3)N3CCCC[C@@]3(C(=O)OC)[C@@H]2C1=O,5µM,-,-,-,.
COc1ccc(-n2c(=S)[nH]c3ccccc32)cc1,?,-,?,-,-
CCCCc1c(C)c2cc(C)ccc2[nH]c1=O,-,-,10µM,-,-
Clc1ccc(N2CCN(Cc3cc4ccccn4n3)CC2)cc1,.,.,.,-,23µM
O=C(Nc1ccc(N2CCN(C(=O)c3cccs3)CC2)cc1)c1ccc(Br)o1,-,-,25µM,-,?
N#Cc1cn(Cc2cccc(Cl)c2)c2ccccc12,.,-,15.8µM,-,?
SMILES,FUS yeast rescue,Abeta rescue,TDP43 rescue,aSyn rescue,Mito fusion yeast
COc1cccc(/C=C/c2ccnc3ccccc23)c1OC,.,.,.,-,.
CCOc1ccccc1NC(=O)CSc1nc2cc(OC)c(OC)cc2c2nc(CCn3c(C)nc4ccccc43)nn12,?,-,-,.,.
Fc1ccc(-c2nc3ccc(Cl)cn3c2Cc2ccccc2)cc1,-,-,35.5µM,-,.
Cc1ccsc1CN(C(=O)c1ccc(OCC(C)C)cc1)C1CCS(=O)(=O)C1 (stereo unspecified),-,-,?,.,.
Cc1ccc(NC(=O)c2sc3nc(C)nc(N4CCN(c5ccccn5)CC4)c3c2C)c(C)c1,-,-,-,-,-
COc1ccc(C2Nc3ccccc3C(=O)N2Cc2ccccc2)cc1COc1ccc([N+](=O)[O-])cc1 (stereo unspecified),.,.,.,-,.
COc1cc(C2c3c(-c4cc(C)cc(C)c4O)n[nH]c3C(=O)N2CCCO)cc(OC)c1OC (stereo unspecified),-,-,-,-,-
COc1ccc(-n2cc(-c3ccccc3)c3c(NC4CCCCC4)ncnc32)cc1,-,-,-,.,.
CN1CCN(c2ccc(-c3cc(O)c4ncccc4c3)cc2)CC1,.,.,.,.,-
CCn1c(=O)c(-c2cc(=O)[nH][nH]2)c(O)c2ccccc21,32µM,-,-,-,-
Cc1ccc(-c2cc(-c3n[nH]c(=S)o3)c3ccccc3n2)cc1,-,-,?,-,?
CCN(CC)CCCNC(=O)C1CCN(S(C)(=O)=O)CC1,-,-,-,.,.
CCN(C(=O)Cn1nc(Cc2cccnc2)c2ccccc2c1=O)c1cc(C)ccc1C,-,-,-,.,.
Fc1c(F)c(F)c(N/N=C/c2c[nH]c3ccccc23)c(F)c1F,-,-,?,-,-
N/C(=N\OC(=O)c1ccc2c(c1)OCO2)c1ccc(Cl)cc1,-,-,3.16µM,-,-
Cc1c(/C=C/C(=O)c2ccc(Cl)s2)cnn1C,-,-,13µM,-,-
CC(C)OC1=CC(=O)OC(c2cccc(Cl)c2)C1 (stereo unspecified),-,-,22.4µM,-,.
CCOc1ccc(S(=O)(=O)NCCc2sc3nc(-c4ccc(F)cc4)nn3c2C)cc1,-,-,-,.,.
Cc1nc2ccc(NS(=O)(=O)c3ccccc3Cl)cc2s1,-,-,18µM,-,-
Brc1ccc(CSc2nnc(Cc3c[nH]c4ccccc34)o2)cc1,.,-,8.9µM,-,-
COc1cc(NC(=O)COc2cc(O)c3c(c2)OC(C)(C)CC3=O)cc(OC)c1,?,-,?,-,-
Cc1c(Cl)ccc2sc(N3CCN(C(=O)CS(=O)(=O)c4ccccc4)CC3)nc12,?,13µM,18µM,.,.
CC(C)C[C@H](NC(=O)c1nc[nH]c1C(=O)NC1CCN(C(=O)OC(C)(C)C)CC1)C(=O)OCc1ccccc1,?,-,-,-,-
CCOc1ccc(Cl)cc1-c1cc(C(=O)NCc2ccccc2)[nH]n1,?,-,?,-,.
CC1CN(c2nc3c(c(=O)n(Cc4ccc(Cl)c(Cl)c4)c(=O)n3C)n2C)CC(C)O1 (stereo unspecified),?,-,25µM,-,?
SMILES,FUS yeast rescue,Abeta rescue,TDP43 rescue,aSyn rescue,Mito fusion yeast
COc1ccc(NC(=O)CC2C(=O)N(c3ccc(OC)cc3)C(=O)N2C2CCCCC2)cc1 (stereo unspecified),-,-,-,.,.
Cc1cccc(OCc2nc(C#N)c(NCc3ccc4c(c3)OCO4)o2)c1,-,-,?,-,7.1µM
CC(C)(C)OC(=O)NCCCC[C@H](NC(=O)c1nc[nH]c1C(=O)N[C@@H](CCCCNC(=O)OC(C)(C)C)C(=O)OC(C)(C)C)C(=O)OC(C)(C)C,?,-,-,-,-
O=C(/C=C/c1cn(-c2ccccc2)nc1-c1cccnc1)N1CCCCC1,-,-,?,-,-
COC(=O)c1ccc(NC(=S)NC(=O)C2CCC2)cc1,-,8.9µM,?,-,-
CCOC(=O)c1cc(-c2ccccc2)n(-c2cccc(C(=O)Nc3cccc(SC)c3)c2)c1C,-,-,-,.,.
CCCCCN1CCCCC(NC(=O)c2ccc(F)cc2)C1=O (stereo unspecified),-,.,.,.,.

# Assay outcomes as filed in PubChem.
